An excerpt weighted towards active compounds, which were near 5.5% of everything screened.
Gal4-VP16 FLuc: VP16 counterscreen qHTS for inhibitors of ROR gamma transcriptional activity; Drosophila S2 Gal4-VP16 UAS-luciferase, luminescence, 20 h; Potency, µM (doses to about 53.6 µM), inactives show at the top dose activity, negative = inhibition, most hits filed as inhibitors; 3.5% of 310,000 active;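 also: Gal4-VP16 expression switched on by copper sulfate through the metallothionein promoter; % is scaled to controls: 0 for no effect and ±100 for the full control effect; nearly all actives have a fitted effect of over 50% in size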
Mito fusion yeast: qHTS Assay for Small Molecule Inhibitors of Mitochondrial Division or Activators of Mitochondrial Fusion | S. cerevisiae fusion-defective mutant growth rescue, CellTiterGlo 48 h | Potency, µM (top dose mostly 46.1 µM), for the others: at the top dose growth rescue (activation), usual class: activators | 0.23% of 320,000 active; also: % of control where 0% means no effect; nearly all actives have a fitted effect of over 45% in size
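Read-out: ATP-based luminescence (CellTiterGlo, 10 min ambient) reporting growth of fusion-defective ts yeast after 48 hours at 37C on glycerol/ethanol YPEG medium in the presence of compound.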
uPA surface inh: qHTS for Inhibitors of Cell Surface uPA Generation; cell surface uPA generation assay, qHTS; Potency, µM (titrated, usually from 38.3 µM), for inactives: at the highest dose activity change, negative = inhibition, hits mostly inhibitors; 0.31% of 330,000 active; AID 540303, 2011; active = well fitted inhibition curve with a large enough effect; inconclusive = small, poorly fitted or top-dose-only effect; inactive = no such curve, though single readings can be large or run the other way; tested in mouse RAW 264.7 cells; also: % is scaled to controls: 0 for no effect and ±100 for the full control effect; nearly all actives have a fitted effect of over 55% in size
RORgamma inh: qHTS for inhibitors of ROR gamma transcriptional activity | Nuclear receptor ROR-gamma (Mus musculus), P51450 | Drosophila S2 Gal4-RORgamma UAS-luciferase reporter, 20 h | Potency, µM (titrated, usually from 53.6 µM), for the others: top-dose activity change, negative = inhibition, usual class: inhibitors | 5.4% of 310,000 active | AID 2551, 2010; also: % is scaled to controls: 0 for no effect and ±100 for the full control effect; nearly all actives have a fitted effect of over 60% in size
Target sequence (P51450 whole entry, looked up, the tested form may be a part): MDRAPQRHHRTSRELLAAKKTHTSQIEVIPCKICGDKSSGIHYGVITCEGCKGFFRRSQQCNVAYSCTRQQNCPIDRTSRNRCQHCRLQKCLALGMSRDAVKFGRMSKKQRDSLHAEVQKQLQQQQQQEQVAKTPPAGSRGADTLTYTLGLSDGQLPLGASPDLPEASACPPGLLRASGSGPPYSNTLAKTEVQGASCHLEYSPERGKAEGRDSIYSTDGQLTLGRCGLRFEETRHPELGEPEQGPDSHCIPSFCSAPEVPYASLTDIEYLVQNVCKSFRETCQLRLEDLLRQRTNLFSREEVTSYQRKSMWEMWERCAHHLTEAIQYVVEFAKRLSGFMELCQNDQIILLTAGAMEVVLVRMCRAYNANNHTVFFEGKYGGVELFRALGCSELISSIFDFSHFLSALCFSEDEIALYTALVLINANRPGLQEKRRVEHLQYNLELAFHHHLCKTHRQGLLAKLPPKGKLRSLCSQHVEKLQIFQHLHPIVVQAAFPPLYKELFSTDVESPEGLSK
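Stably transfected Drosophila Schneider cells are the test system, with ROR gamma fused to Gal4 and luciferase under UAS control; luminescence is read after 20 hr of 700 uM copper sulfate induction at ambient temperature.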
Chronic BCR inh: qHTS Assay to Find Inhibitors of Chronic Active B-Cell Receptor Signaling | ABC-DLBCL IkBa-CBG/CBR reporter, luminescence ratio, 4 h | Potency, µM (titrated, usually from 46.1 µM), without a hit: top-dose activity change, negative = inhibition, hits mostly inhibitors | 0.05% of 340,000 active | AID 493014, 2011; active = well fitted inhibition curve with a large enough effect in the signal ratio, with a control signal flat, not every such curve was filed as active; inconclusive = small, poorly fitted or top-dose-only effect, or effect the other way, or a change in a side signal; the % refers to the signal ratio;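 also: plate controls were basal doxycycline-induced cells for no effect and cells given 10 µM MG132 for full effect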
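TMD8 human ABC-DLBCL cells with doxycycline-inducible IκBα–green luciferase fusion and unfused red luciferase, in 0.5% FBS medium; compounds up to 46 uM, 4 h at 37C. Green/red luminescence ratio, filter-overlap corrected, fitted to concentration-response curves.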
a7 integrin act: qHTS for Activators of Integrin-Mediated Alleviation for Muscular Dystrophy; Potency, µM (top dose mostly 38.3 µM), inactives show top-dose activation, hits mostly activators; AID 624291, 2012; alpha7betagal myoblasts, beta-gal FDG fluorescence, 48 h; 0.064% of 350,000 active;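 also: 100% = response of the positive control SU9516; nearly all actives have a fitted effect of over 60% in size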
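Alpha7betagal+/- myoblasts (passage 13) were plated 16-24 hr, then exposed to compounds (1:260 dilution of DMSO stock) for 48 hours at 37C. After MPER lysis, β-galactosidase reporter activity was read as FDG fluorescence (ex 480/em 540) after 30 minutes.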
* hit, by the source's call; ? = inconclusive; . = not tested or not shown; ! = a repeat was not active; [ ] = remark or other dose. Unless noted, calls follow the shape of the dose curve; as a rule, active = well fitted curve in the direction sought with a large enough effect; inconclusive = small, poorly fitted or top-dose-only effect, or another doubt; inactive = no such curve, though single readings can be large; an effect the other way counts as inactive or inconclusive. Potency is read from the fitted curve at half-maximal effect.

SMILES	Gal4-VP16 FLuc	Mito fusion yeast	uPA surface inh	RORgamma inh	Chronic BCR inh	a7 integrin act
COc1ccc(NC(=O)COC(=O)c2ccc(S(=O)(=O)N(C)c3ccccc3OC)cc2)c(OC)c1	-18%	7%	.	4%	-23%	.
O=C(N/N=C/c1c(O)n(-c2ccc(Cl)cn2)c(=O)c2ccccc12)C1CC1	7.9µM*	-4%	-6%	5.6µM*	?	1%
COc1cc2c(cc1OC)[C@@H]1CC(=O)[C@@H](CC(C)C)CN1CC2	-7%	.	.	-2%	.	.
CCc1nnc(N/N=C/c2cccs2)n1N	13µM*	0%	-12%	?	?	?
COc1cccc(-c2nn(-c3ccccc3)cc2CNC(C)Cn2cncn2)c1 (stereo unspecified)	-12%	7%	-2%	3%	11%	-7%
CC1(C)Cc2c(cnn2-c2ccc(F)cc2)C(NC(=O)CN2CCCCC2=O)C1 (stereo unspecified)	16µM*	-1%	8%	3.5µM*	?	-14%
N#C/C(=C\C=C\c1ccccc1[N+](=O)[O-])C(=O)NCc1ccccc1	?	-1%	-5%	14µM*	?	-80%
COc1cc(/C=C/C(=O)N2CCC=CC2=O)cc(OC)c1OC	7.9µM*	-11%	?	3.5µM*	?	.
Oc1c(C(c2ccccc2)N2CCN(c3cccc(Cl)c3)CC2)sc2nc(-c3ccco3)nn12 (stereo unspecified)	.	.	.	.	-14%	.
O=[N+]([O-])c1ccccc1C1Nc2cccc3cccc(c23)N1	-1%[0.365 µM]	4%	3%	1µM*	?	-36%
O=S(=O)(c1ccc(OCC2CO2)cc1)c1ccc(OCC2CO2)cc1 (stereo unspecified)	3%	-4%	5.6µM*	-15%	?	-31%
Cn1cccc1/C=N/NC(=O)Cc1ccccc1	7%	-3%	2%	9%	0%	17%
O=Nc1c(-c2cccc([N+](=O)[O-])c2)nc2ncccn12	?	1%	.	?	?	.
NC(=O)C1(N2CCCCC2)CCN(S(=O)(=O)c2cc(Cl)sc2Cl)CC1	-11%	28µM*	2%	21%	2%	-35%
Cn1cccc1/C=N/n1c(-c2ccc(Cl)cc2)n[nH]c1=S	?	-1%	-2%	2.5µM*	15%	-16%
Cc1cc(C(F)(F)F)c2c(N)c(C(=O)Nc3c(Cl)cccc3Cl)sc2n1	.	.	.	.	-5%	.
CN(C)c1ccc(NC(=O)/C=C/c2ccccc2Cl)cc1	-10%	-1%	-4%	0.056µM*	?	16%
CC12CCC(C/C1=N\N=C1\NC(=O)/C(=C\c3ccc(Cl)cc3)S1)C2(C)C (stereo unspecified)	10µM*	-13%	2%	?	-14%	35%
COC(=O)c1ccc(CSc2nnc(Nc3ccc(C)cc3)s2)o1	-6%	-5%	1%	11%	?	-17%
O=C(NC(=S)NCCC1=CCCCC1)c1ccco1	?	6%	1%	4.5µM*	?	-22%
CCc1ccc(OCC(=O)NNC(=O)c2cnccn2)c(Br)c1	6.3µM*	-1%	?	?	-2%	0%
CCNC(=S)Nc1nc2c(cc1C(=O)OCC)CCCC2	1.8µM*	12%	-1%	0.56µM*	?	-2%
COc1ccc(NC(=O)CN2CCN(CC(=O)Nc3ccccc3F)CC2)c(OC)c1	?	-5%	-2%	?	2%	-16%
CC(OC(=O)c1ccc(Cl)c([N+](=O)[O-])c1)C(=O)N1CCN(Cc2ccccc2)CC1 (stereo unspecified)	.	-2%	?	.	?	-58%
Cc1nc2[nH]c(=O)[nH]c(=O)c2[nH]1	-6%	.	.	-4%	.	.
SMILES	Gal4-VP16 FLuc	Mito fusion yeast	uPA surface inh	RORgamma inh	Chronic BCR inh	a7 integrin act
O=C(c1ccc(-c2nc3ccccc3s2)s1)N1CCOCC1	?	-7%	?	4.5µM*	?	?
COc1cc(C(=O)N/N=C/c2ccsc2C)cc(OC)c1OC	?	2%	-9%	13µM*	?	-24%
CCOC(=O)c1cc(-c2ccccc2)n(CCCC(=O)Nc2cc(C)ccc2OC)c1C	.	.	.	.	-1%	.
C[C@@H]1CC2(OC[C@]3(C)O[C@H]23)O[C@H]2C[C@@]3(C)[C@@H]4CC[C@H]5C(C)(C)C(O[C@@H]6OC[C@@H](O)[C@H](O)[C@H]6O)CC[C@@]56C[C@@]46CC[C@]3(C)[C@@H]12 (stereo partly specified)	1%	.	.	2%	.	.
CN(C)c1ccc(N/C=C/C(=O)c2ccc(F)cc2)cc1	?	-7%	.	10µM*	3%	0%
COCCCNC(=S)N/N=C/c1ccc(OC)cc1	?	-6%	2%	5.6µM*	?	-2%
CN(C)/C=N/C(=S)Nc1ccc(Br)cc1F	13µM*	-2%	-6%	?	-22%	-2%
O=C(NC1CCCCC1)c1ccccc1NC(=S)NC(=O)C1CC1	0%	-4%	-5%	-17%	-2%	0%
Cc1ccc(C(=O)NC(=S)Nc2ccccc2C(F)(F)F)c(C)c1	-11%	-6%	-4%	3%	?	2%
COc1ccc(/C=N\NC(=S)SCN2C(=O)C3CCC(C)(C2=O)C3(C)C)cc1 (stereo unspecified)	.	.	-8%	.	.	-12%
CC(=O)Nc1ccn(C2OC(C(COC(C)=O)NC(=O)C3CCCN3C(=O)OC(C)(C)C)C(OC(C)=O)C2OC(C)=O)c(=O)n1 (stereo unspecified)	-8%	.	.	12%	.	.
COc1ccc(/C=N/NC(=S)Nc2cc(C(F)(F)F)ccc2Cl)cc1	4µM*	-4%	-2%	0.35µM*	-4%	?
COc1cccc(/C=N/NC(=O)C[n+]2ccccc2)c1O	7%	-3%	1%	-33%	0%	-15%
O=c1c2sc(-c3ccccc3)cc2nc2n1CCC2	?	22%	-9%	2.5µM*	?	30%
COCCNC(=S)Nc1ccc2nsnc2c1	28%	-8%	5%	-36%	4%	16%
CCCC1([C@H](O)C/C=C/[C@H]2[C@H](O)CC(=O)[C@@H]2CCCCCCC(=O)OC)CCC1	?	.	.	-36%	.	.

Assay outcomes deposited in PubChem BioAssay by National Center for Advancing Translational Sciences (NCATS).
